HCV inhibitor: inhibitors of hepatitis C virus infection. 3.4% of 340,000 active. Potency, µM (top dose mostly 41.8 µM), usual class: inhibitors. AID 651820. Huh7.5.1 HCVcc-Cre infection, luciferase reporter, 44 h
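Cells seeded at 1,000/well and cultured 4 h, then compounds added followed by HCVcc-Cre virus (~0.5 moi). After 44 h further culture, luciferase substrate was added, plates held 15 min at room temperature, and luminescence read for 15 sec.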
Pf growth 96h: inhibits malaria parasite growth, 96 h; P. falciparum luciferase reporter growth, 96 h; Potency, µM (highest dose often 28.7 µM), actives largely listed as inhibitors; 6.9% of 320,000 active; AID 504834
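Two parasite generations (96 h, 37 C, 5% CO2) of compound exposure in infected erythrocytes (0.05% parasitemia, 2% hematocrit). Luciferase-reporter P. falciparum; decreased luminescence indicates inhibited growth, aimed at apicoplast-acting delayed death.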
AMA1 RON2 block: AMA1-RON2 (P. falciparum) interaction inhibition; AlphaScreen AMA1-biotinylated RON2 peptide binding; Potency, µM (top dose mostly 58.2 µM), most hits filed as inhibitors; 0.2% of 360,000 active; AID 720542; note: nearly all actives have a fitted effect of over 45% in size
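AMA1 (3D7) with his tag at 25 nM final met compounds first, then biotinylated RON2 peptide at 25 nM; detection used donor plus acceptor beads, 10 µg/mL apiece, read by AlphaScreen after 30 min at room temperature.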
NS1 function inh: inhibitors of influenza NS1 protein function. Potency, µM (top dose mostly 46.1 µM). 0.4% of 270,000 active; calls by dose curve; note: actives are rising curves; nearly all actives have a fitted effect of over 50% in size
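Growth recovery, yeast-based: influenza A NS1 expressed in S. cerevisiae causes slow growth, and suppressors are detected by OD600. The parent strain without NS1 is used as positive control.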
SARS PLpro yeast: inhibitors of SARS-CoV papain-like protease in yeast; S. cerevisiae expressing SARS-CoV PLpro, growth rescue; Potency, µM (highest dose often 32.9 µM), actives largely listed as activators; 0.19% of 330,000 active; AID 485353; calls by dose curve; note: nearly all actives have a fitted effect of over 55% in size
Pf growth 48h: P. falciparum growth inhibition at 48 hours (one generation); P. falciparum luciferase growth in erythrocytes, 48 h; 5.9% of 310,000 active; AID 504832; Potency, µM (top dose mostly 28.7 µM), most hits filed as inhibitors
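Read-out is firefly luciferase luminescence from an integrated reporter in P. falciparum, so falling signal marks reduced parasite growth. Infected erythrocytes were at 2% hematocrit and 0.1% parasitemia (final) in Albumax-supplemented RPMI 1640.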
Of the large screens only hits and unclear results are named; the others gave an inactive call. Most compounds without a hit are left out; they make up all but 12% or so of the library. Unless noted, calls come from the whole dose curve; as a rule, active = well fitted curve in the direction sought with a large enough effect; inconclusive = small, poorly fitted or top-dose-only effect, or another doubt; inactive = no such curve, though single readings can be large; an effect the other way counts as inactive or inconclusive.

CCc1nnc(NC(=O)CSc2nc(-c3ccccc3)nc3ccccc23)s1	none
Clc1ccc(CSc2ncnc3c2ncn3[C@@H]2CCCCO2)cc1	none (no result: HCV inhibitor, Pf growth 96h, AMA1 RON2 block, SARS PLpro yeast, Pf growth 48h)
Cc1ccc(-c2c(C(=O)N/N=C/c3cccnc3)nnn2-c2nonc2N)cc1	Pf growth 96h inconclusive, Pf growth 48h inconclusive
O=C(Nc1cccnc1)c1cc(-c2cccs2)on1	Pf growth 96h 10µM (no result: HCV inhibitor)
CCOc1ccc(NC(=O)CN2CCN(C3c4ccccc4-c4ccccc43)CC2)cc1	HCV inhibitor inconclusive, Pf growth 48h 13µM
CCCCn1c(SCC(=O)NC(C)CC)nc2ccc(N3CCOCC3)cc2c1=O (centres undefined)	Pf growth 96h inconclusive, Pf growth 48h inconclusive
O=c1[nH]nc(-c2n[nH]c(=O)o2)o1	none (no result: Pf growth 96h, NS1 function inh, SARS PLpro yeast, Pf growth 48h)
O=C(Cn1cnc2c(nnn2Cc2ccc(F)cc2)c1=O)Nc1ccc2c(c1)OCCO2	none
N#CCc1cc2ccc3cccc4ccc(c1)c2c34	HCV inhibitor inconclusive
O=C(O)CSc1ncnc2nc[nH]c12	none (no result: Pf growth 48h)
CC(C)C(NC(=O)c1ccc(S(=O)(=O)N2CCOCC2)cc1)c1nc2ccccc2[nH]1 (centres undefined)	Pf growth 96h 13.1µM
Cc1ccc(C)c2[nH]c(=O)c(CN(CCN3CCCC3)C(=O)Nc3cccc(Cl)c3)cc12	HCV inhibitor 11µM, Pf growth 48h 2.3µM
COc1ccc(CNC(=O)CN(Cc2ccc(C)cc2)C(=O)c2csnn2)cc1	none
Cc1cccc(/C=C/C(=O)c2cc(Br)ccc(=O)c2O)c1	HCV inhibitor 14.1µM, AMA1 RON2 block inconclusive, Pf growth 48h inconclusive (no result: Pf growth 96h)
COC(=O)CCCCC(=O)C1C(=O)CC(C)(C)C(C(=O)OC)C1=O (centres undefined)	none (no result: Pf growth 96h)
CCOc1ccc(N(CC(=O)N2CCCC2)S(=O)(=O)c2c(C)noc2C)cc1	none (no result: Pf growth 48h)
C/C=C(\C)C(=O)N1CC2(CC(c3cccc(NC(=O)CC(c4ccccc4)c4ccccc4)c3)=NO2)C[C@H]1C(N)=O (some centres undefined)	Pf growth 48h inconclusive (no result: HCV inhibitor, AMA1 RON2 block)
CCc1ccc(CCC(=O)Nc2sc(C)c(C)c2C(=O)OC)o1	AMA1 RON2 block 26.7µM (no result: Pf growth 96h)
COc1ccc(-c2cc(C(=O)Nc3cc(C)ccc3O)no2)cc1	HCV inhibitor inconclusive, Pf growth 96h 3.29µM
C[C@@]12C(=O)Nc3ccc(Br)cc3C(=O)N1[C@H]1c3cc(Cl)ccc3OC[C@@H]1[C@@H]2c1ccccc1	HCV inhibitor inconclusive, Pf growth 96h 3.3µM, Pf growth 48h 3.7µM (no result: NS1 function inh)
COc1ccc(NCN2C(=O)C3C4C=CC(C4)C3C2=O)cc1 (centres undefined)	Pf growth 96h 10.4µM
COC(=O)c1ccc(Cn2nc(C)c([N+](=O)[O-])c2C)o1	Pf growth 96h 13µM
COc1ccc(Nc2nc(-c3ccccc3)nc3ccccc23)c(OC)c1	HCV inhibitor 2µM, Pf growth 96h inconclusive, Pf growth 48h inconclusive (no result: NS1 function inh)
CC1(NC(=O)Cc2ccc(S(=O)(=O)N3CCOCC3)s2)CCS(=O)(=O)C1 (centres undefined)	Pf growth 48h inconclusive (no result: NS1 function inh)
Cc1ccc(S(=O)(=O)NCCCCCCNS(=O)(=O)c2ccc(C)cc2)cc1	none (no result: HCV inhibitor, Pf growth 96h, NS1 function inh, SARS PLpro yeast, Pf growth 48h)
Cc1cc(C)c(C)c(S(=O)(=O)NCc2ccc(C(=O)N3CCCC3)cc2)c1C	Pf growth 96h inconclusive, Pf growth 48h 6.57µM
CCOC(=O)c1c(C)oc2c1c(C(c1cccnc1)N1CCN(C)CC1)c(O)c1ccccc12 (centres undefined)	HCV inhibitor 11µM (no result: AMA1 RON2 block)
CC(=O)c1cnc(-c2ccccc2Cl)s1	none

Source: PubChem (National Center for Advancing Translational Sciences (NCATS))
